Screening data from PubChem BioAssay.
This is a sample that favours compounds with a hit; in the whole collection about 11% have one here.
AMA1-RON2 inh – AMA1-RON2 (P. falciparum) interaction inhibition. AlphaScreen AMA1-biotinylated RON2 peptide binding. Potency, µM (top dose mostly 58.2 µM), actives largely listed as inhibitors. 0.2% of 360,000 active; also: nearly all actives have a fitted effect of over 45% in size
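AMA1 (3D7) with his tag at 25 nM final met compounds first, then biotinylated RON2 peptide at 25 nM; detection used donor plus acceptor beads, 10 µg/mL apiece, read by AlphaScreen after 30 min at room temperature.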
HCV inhibitor – HCV inhibition. Huh7.5.1 HCVcc-Cre infection, luciferase reporter, 44 h. Potency, µM (doses to about 41.8 µM), actives largely listed as inhibitors. 3.4% of 340,000 active. AID 651820
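Compounds are dispensed onto cells plated 4 h earlier at 1,000 per well, with HCVcc-Cre virus (about 0.5 moi) added next. Following 44 h of culture, luminescent signal is measured for 15 sec after 15 min with substrate at room temperature.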
Pf growth 48h – P. falciparum growth inhibition at 48 hours (one generation); Potency, µM (highest dose often 28.7 µM), most hits filed as inhibitors; P. falciparum luciferase growth in erythrocytes, 48 h; 5.9% of 310,000 active
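Compounds are pin-transferred into medium, infected erythrocytes (2% hematocrit, 0.1% parasitemia final) are added, and plates sit one parasite generation at 37 C in 5% CO2. Detection reagent is then added and luminescence measured.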
Pf growth 96h – P. falciparum growth inhibition at 96 hours; P. falciparum luciferase reporter growth, 96 h; Potency, µM (titrated, usually from 28.7 µM), actives largely listed as inhibitors; 6.9% of 320,000 active; AID 504834
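Two-generation exposure (96 h) targets delayed-death phenotype. Reporter parasites carrying integrated firefly luciferase, in red cells at 2% hematocrit and 0.05% parasitemia final, kept at 37 C, 5% CO2; luminescence loss indicates inhibition.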
Numbers stand for hits; - = inactive; ? = inconclusive; . = no result shown; [ ] = dose if it differs, or a comment. Calls follow the shape of the dose curve; as a rule, active = well fitted curve in the direction sought with a large enough effect; inconclusive = small, poorly fitted or top-dose-only effect, or another doubt; inactive = no such curve, though single readings can be large; an effect the other way counts as inactive or inconclusive.

SMILES | AMA1-RON2 inh | HCV inhibitor | Pf growth 48h | Pf growth 96h
CC(C)OCCCNC(=O)C1CCC(CNS(=O)(=O)c2ccccc2)CC1 (stereo not drawn) | - | - | - | .
O=C1N[C@@H](Cc2ccccc2)C(=O)N2[C@H]1C[C@]1([C@]34C[C@H]5C(=O)N[C@@H](Cc6ccccc6)C(=O)N5[C@H]3N(S(=O)(=O)c3ccccc3)c3ccccc34)c3ccccc3N(S(=O)(=O)c3ccccc3)[C@H]21 | - | ? | 1.47µM | 0.738µM
CCOc1c(Cl)cc(CNCC(C)C)cc1OC | - | - | . | -
O=C(COc1ccc(S(=O)(=O)NC2CCCCC2)cc1)N1CCN(c2cccc(Cl)c2)CC1 | - | 7.08µM | ? | .
C=CC[n+]1cccc(-c2cc3ccc(C)cc3[nH]2)c1 | - | - | ? | 5.2µM
CCOC(=O)c1c(NS(=O)(=O)c2ccccc2)n(CCCOC)c2nc3ccccc3nc12 | - | - | 10µM | -
COc1ccccc1OCC(=O)N/N=C/C=C/c1ccc([N+](=O)[O-])o1 | - | ? | 4.15µM | 1.47µM
Cc1nn(Cc2ccccc2)c(Cl)c1/C=N/NC(=O)CNc1cccc(C(F)(F)F)c1 | - | ? | ? | 11.7µM
COc1ccc(Br)cc1CNC(=O)C1CCN(S(=O)(=O)N2CCC(C)CC2)CC1 | - | - | ? | 12µM
Cc1c(NC(=O)Oc2ccccc2)sc(=S)n1C | - | - | . | -
O=S(=O)(NC1CCCCC1N1CCN(c2cccc(Cl)c2)CC1)c1ccccc1 (stereo not drawn) | - | - | 14.7µM | -
CN1CCN(C2CCCCC2NS(=O)(=O)c2ccccc2)CC1 (stereo not drawn) | - | - | - | ?
Cc1cc(-c2cc(C(=O)NCc3ccccc3)on2)nc(NCC2CC2)n1 | - | ? | ? | -
CC(=O)N1N=C(c2c(-c3ccccc3)c3cc(C)ccc3[nH]c2=O)CC1c1ccco1 (stereo not drawn) | -[11.6 µM] | ? | 14.7µM | 5.22µM
O=C(CSc1nc2ccccc2c(=O)n1CCCN1CCOCC1)NC12CC3CC(CC(C3)C1)C2 | - | - | 10µM | ?
CC1CC(C)(C)CC2(C1)NC(=O)N(CC(=O)N1CCN(S(=O)(=O)c3cccs3)CC1)C2=O (stereo not drawn) | - | - | 9.3µM | ?
CC(C)(C)NC(=O)C(c1ccncc1)n1c(-c2ccc(C(F)(F)F)cc2)nc2ccccc21 (stereo not drawn) | - | . | . | .
Clc1cccc(OCCN2CCCC2)c1 | - | - | - | -
CC(Cc1ccccc1Sc1ccc(O)cc1)N(C)C (stereo not drawn) | - | ? | 13.1µM | .
CC(=O)c1ccc(NC(=O)C2=CC(c3cccs3)=NS(=O)(=O)N2C)cc1 | - | - | - | ?
CC(=O)NC1=C(N2CC2C)C(=O)C(NC(C)=O)=C(N2CC2C)C1=O (stereo not drawn) | - | - | . | .
COc1ccc2[nH]c3c(c2c1)CCN=C3C | - | 2.82µM | 9.28µM | ?
O=S(=O)(NCCc1csc(-c2ccc(C(F)(F)F)cc2)n1)c1ccc2c(c1)OCCO2 | - | ? | - | -
CCc1nc(SCC(=O)c2ccccc2)c2c(=O)n(C)c(=O)n(C)c2n1 | - | 12.6µM | - | ?
COc1cc(CNCc2ccccc2)cc(Cl)c1OC | - | - | - | -
SMILES | AMA1-RON2 inh | HCV inhibitor | Pf growth 48h | Pf growth 96h
C[N+]1(CCCOC(=O)C2(c3ccccc3)CCCC2)CCOCC1 | - | - | 12µM | ?
COc1cccc(-n2sc3c(c2=S)-c2cc(OC)ccc2NC3(C)C)c1 | 22.4µM | 10µM | ? | ?
O=c1c2ccccc2nc(-c2ccco2)n1-c1ccccc1 | - | - | ? | 8.3µM
CCOC(=O)C1=C(C)N(C)C(=S)NC1c1cc(OC)ccc1OC (stereo not drawn) | - | - | - | -
COCCn1c(N)c(N(Cc2ccccc2)C(=O)c2ccc(-c3ccc(Cl)cc3)o2)c(=O)[nH]c1=O | - | - | ? | -
CCc1ccc(/C=C2/Sc3ccccc3N(CC(=O)NCCCN3CCOCC3)C2=O)cc1 | - | ? | ? | ?
Nc1ccc(C(=O)N/N=C\c2cc(N=Nc3cccc4ccccc34)ccc2O)cc1 | - | 11µM | 2.9µM | -
CCc1ccc2[nH]c(=O)c(CN(Cc3ccccc3OC)C(=O)Nc3ccccc3OC)cc2c1 | - | 7.9µM | 12µM | .
Cc1ccc(-c2nc3ccccc3c(=O)n2NC(=S)N(C)C)cc1 | - | - | - | -
O=C1OC(/C=C/c2ccc(Cl)cc2Cl)=NC/1=C\c1cccs1 | - | - | - | -
CCc1nc(NCCCn2ccnc2)c2oc3ccccc3c2n1 | - | - | ? | 13µM
Cc1ccc(S(=O)(=O)N(C)C)cc1NC(=O)Cn1c(CN2CCOCC2)nc2ccccc2c1=O | - | - | 15µM | -
COCCCn1c(N)c(C(=O)OCCOC)c2nc3ccccc3nc21 | - | - | - | ?
COc1cccc(OCCCN2CCCCC2)c1 | - | - | - | -
COC(=O)[C@H]1[C@H]2C[C@@H]3c4[nH]c5cc(OC)ccc5c4CCN3C[C@H]2C[C@@H](OC(=O)c2ccc(N)cc2)[C@@H]1OC | - | ? | 12µM | 13µM
CCn1c(SCc2ccc(C(=O)Nc3nccs3)cc2)nnc1-c1ccc(NC(C)=O)cc1 | - | - | ? | 13.1µM
COC(=O)c1cc(CSc2nc3ccccc3c(=O)n2C)oc1C | - | ? | ? | -
O=C(O)/C(=C\c1ccc(Br)cc1)c1ccc(S(=O)(=O)N2CCCCC2)s1 | - | - | - | -
Cc1onc(-c2ccccc2)c1C(=O)N1CCCN2C(=O)c3ccccc3C21 (stereo not drawn) | - | - | ? | 10µM
CC(=O)O[C@H]1C[C@@]2(C)[C@@H](C[C@@H](O)[C@H]3[C@@]4(C)CC[C@@H](O)[C@@H](C)[C@@H]4CC[C@@]32C)/C1=C(\CCC=C(C)C)C(=O)O | - | ? | 12µM | ?
O=C(NCCc1csc(-c2cccnc2)n1)c1ccco1 | - | - | . | -
Cc1cccc(C)c1NC(=O)CN1C(=O)NC(C)(C2CC2)C1=O (stereo not drawn) | -[11.6 µM] | - | . | .
O=C(Nc1cccnc1)c1cc2nc(C3CC3)cc(C(F)(F)F)n2n1 | - | ? | - | -
Cc1ccc(-n2nc3c(N4CCC(C(=O)NCc5ccc(C)o5)CC4)nnc(C)c3c2C)cc1 | - | ? | ? | 10µM
CC(C)CN(CC(C)C)C(=O)COn1nnc2ccc(S(=O)(=O)N3CCOCC3)cc21 | - | - | - | ?
SMILES | AMA1-RON2 inh | HCV inhibitor | Pf growth 48h | Pf growth 96h
COc1ccc(-n2nc(C(=O)NCC(=O)N3CCC4(CC3)OCCO4)c3ccccc3c2=O)cc1OC | - | - | ? | 4.7µM
COc1cc2cnc(-c3ccccc3)c(-c3ccc(C(F)(F)F)cc3)c2cc1OC | - | - | ? | ?
Cc1ccc(C(=O)N2CCN3C(=O)c4ccccc4C23c2ccc(Cl)cc2)cc1 (stereo not drawn) | - | 10µM | . | 6.57µM
CS(=O)(=O)N1CCC(C(=O)NCc2ccc(Cl)cc2)CC1 | - | - | 2.3µM | -
CCN1CCN(S(=O)(=O)c2ccc(Cl)c(C(=O)Nc3ccccc3N3CCCC3)c2)CC1 | - | - | ? | ?
CC(=O)c1ccc2c(c1)C1C(Cl)C(Sc3ccccc3[N+](=O)[O-])CC1C(c1ccccc1[N+](=O)[O-])N2 (stereo not drawn) | - | 2.2µM | 2.3µM | ?
O=C(O)C1C2C=CC(C2)C1C(=O)N1CCOCC1 (stereo not drawn) | - | - | - | ?
O=C(COC(=O)COc1ccc(Cl)cc1Br)NCc1cccs1 | - | - | - | -
